The values that follow come from ChEMBL document CHEMBL1156829.

In all, about 5,400 compounds were measured (“IFI”: median about 2, highest 2% from about 22 on). Only a selection was taken, and the highest values are over-represented in it overall.

The nature of the experiment: NOVARTIS: Inhibition Frequency Index (IFI) - the number of HTS assays where a compound showed > 50% inhibition/induction, expressed as a percentage of the number of assays in which the compound was tested. The experiment is classed as functional.
`CCCCN(CCCC)[P+](N(CCCC)CCCC)(N(CCCC)CCCC)N(CCCC)CCCC` showed an IFI of 27.3%. For `Cn1c(=O)c(Cl)c2c3c(c(Cl)ccc31)C(=O)c1ccccc1-2` the value was 3.03%; for `Clc1ccc(Nc2nc3nonc3nc2Nc2ccc(Cl)c(Cl)c2)cc1Cl`, 7.14%; for `Nc1c(C(=O)NCc2ccccc2)nnn1Cc1ccc(F)cc1Cl`, 0%.

Take `CSc1oc(-c2ccccc2)nc1C(N)=O`: the IFI was 0%. The compound `Cn1c2c([n+](C)c1CCl)C(=O)c1ccccc1C2=O` registered an IFI of 35.7%. As to `COc1cccc2c1C(=O)c1c(O)c3c(c(O)c1C2=O)C[C@@](O)(C(=O)CO)C[C@@H]3O[C@@H]1C[C@H](N)[C@H](O)[C@H](C)O1`, the IFI came to 25.6%. `Cn1nc(C(=O)NCc2ccccc2)c2c1CCN(Cc1cccc(O)c1)C2`: the IFI turned out to be 1.22%. Next, `c1ccc(-c2cc(N3CCOCC3)nc(-c3ccccn3)n2)nc1`: 15.4%; `COC(=O)c1cn([C@H]2C[C@@H](C(=O)NCc3ccc(OC)cc3)N(Cc3ccsc3)C2)nn1`: 1.98%. Next, `COc1ccc(-c2c[n+](CC(=O)O[C@H]3C[C@H](C)CC[C@@H]3C(C)C)c3n2CCCCC3)cc1`: 21.9%. For `CCCC[n+]1c(C=C2C=Cc3ccccc3N2CC)sc2ccccc21` the value was 11.1%.

As to `O=C(Nc1cc(C(F)(F)F)cc(C(F)(F)F)c1)Nc1ccc2nnsc2c1`, the IFI turned out to be 12.8%. Consider `O=C(Nc1ccc(C2=NCCN2)cc1)c1ccc(-c2ccc(C(=O)Nc3ccc(C4=NCCN4)cc3)cc2)cc1`, for which the IFI turned out to be 4.4%.

Compound `COc1ccc(C(=O)Nc2ccc(-c3nc4ccc(NC(=O)c5ccc(OC)cc5)cc4[nH]3)cc2)cc1` returned an IFI of 12.8%. Regarding `COc1cc(C(=O)NCCc2ccccn2)ccc1OC1CCN(CC(c2ccccc2)c2ccccc2)CC1`, the IFI came to 1.37%. `Brc1ccc(C=Nc2ccc(-c3nc4cc(-c5ccc6[nH]c(-c7ccc(N=Cc8ccc(Br)cc8)cc7)nc6c5)ccc4[nH]3)cc2)cc1` showed an IFI of 23.1%. Consider `CCN1/C(=C/c2sc3ccc(I)cc3[n+]2CC)C=Cc2ccccc21`, for which the IFI was found to be 15.4%. In the case of `CCN1/C(=C\c2sc3ccc(O)cc3[n+]2CC)C=Cc2ccccc21`, the IFI was 23.1%. In the case of `CCCCNC(=S)N(Cc1cccs1)Cc1cc2cc(C)ccc2[nH]c1=O`, the IFI came out at 1.82%. `CC[C@@H](C(=O)[C@@H](C)C(O)[C@H](C)CCc1ccc(C)c(O)c1C(=O)O)C1O[C@](CC)(C2CC[C@](O)(CC)[C@H](C)O2)C[C@@H]1C` (some centres not stated) came in with an IFI of 9.84%.

`CC(C)CN1C(=O)c2ccccc2C(C(=O)Nc2ccc(C(C)C)cc2)C1c1cccs1` (configuration not stated): the IFI was 6.06%.

The compound `Cc1cc(/C=C2/SC(=S)N(CC(=O)O)C2=O)c(C)n1-c1ccccc1` had an IFI of 0%. Regarding `Cc1nc([P+](c2ccccc2)(c2ccccc2)c2ccccc2)c(SCc2ccccc2)o1`, the IFI is 21.6%. Take `CCOC(=O)c1ccc(NCc2c(C)[nH]c(C(=O)OCC)c2C)cc1`: the IFI was 0%. For `CC(=O)N(C)C1=C(N2CCCC2)C(=O)c2ccccc2C1=O`, the IFI came out at 0%. The compound `COc1cccc2c1C(=O)c1c(O)c3c(c(O)c1C2=O)C[C@](O)(C(C)=O)C[C@@H]3O[C@H]1C[C@@H](N)[C@H](O)[C@H](C)O1` registered an IFI of 19.7%. In turn, `CCN1/C(=C/c2sc3ccc(-c4ccccc4)cc3[n+]2CCO)C=Cc2cc(OC)ccc21` showed an IFI of 7.14%. The compound `CC1(C)C2CCC(C2)C1(C)NC(=S)NN=Cc1ccccn1` (configuration not stated) returned an IFI of 26%.

`CCOc1ccc(-c2noc(-c3ccncc3)n2)cc1OCC` displayed an IFI of 0%. In turn, `Cc1ccc(-c2cc(-c3cc(Cl)ccc3O)on2)cc1` returned an IFI of 0%. `CCN(CC)S(=O)(=O)c1ccc(-c2csc(Nc3ccc(C)c(C)c3)n2)cc1` showed an IFI of 4.71%. On to `Cn1c2ccccc2c2nnc(NN=Cc3ccccn3)nc21`, for which the IFI amounted to 15.4%.

For `FC(F)(F)c1cccc(Nc2nc3nonc3nc2Nc2ccc(Br)cc2)c1`, the IFI came to 22.2%. As for `Nc1nc(Nc2cccc(Cl)c2)n[nH]1`, the IFI was 1.07%. For `O=C1c2ccccc2-[n+]2ccc3c([nH]c4ccccc43)c21` the value was 41.2%. `NCC(c1ccc(F)cc1)c1ccc(F)cc1` displayed an IFI of 0%. The compound `CCCOC(=O)C1=C(C)NC2=C(C(=O)CC(c3ccc(Cl)cc3)C2)C1c1ccc(Br)cc1` (configuration not stated) had an IFI of 3.57%. Compound `CCn1c(/C=C/N(C)c2ccccc2)[n+](CC)c2cc(Cl)ccc21` displayed an IFI of 6.25%. `CC(C)CC[n+]1ccccc1C=Cc1ccc(N(C)C)cc1` came in with an IFI of 15.4%.

In turn, `FC(F)(F)c1cccc(Nc2nc3nonc3nc2Nc2ccc(Cl)cc2)c1` showed an IFI of 22.7%.

As for `C=CC[n+]1c(C=C2C=CN(C)C=C2)sc2ccccc21`, the IFI amounted to 15.4%.

`Cc1ccnc(Nc2nc(-c3ccccn3)cs2)c1` registered an IFI of 24.6%. With `COc1ccc(-c2nc(NC(=O)CS(=O)(=O)c3ccccc3)sc2C)cc1`, the IFI worked out at 0%.

Compound `Cc1cc(C)c2cc(CN(CCN(C)C)C(=S)NCCCN(C)C)c(=O)[nH]c2c1` yielded an IFI of 3.12%. Next, `O=C(COc1ccccc1Cl)OCc1cc(=O)n2nc(C3CC3)sc2n1`: 0%; `CN(/C=C/C1=[N+](C)c2ccc(Cl)cc2C1(C)C)c1ccccc1`: 0%; `CO[C@H]1C[C@H](C)Cc2cc(O)cc(c2)NC(=O)C(C)=CCC[C@H](OC)[C@@H](OC(N)=O)C(C)=CC(C)[C@H]1O` (some centres not stated): 9.62%.

Compound `CCOC(=O)c1cc(S(=O)(=O)NCc2ccc(F)cc2)n[nH]1` returned an IFI of 0%. `O=C1C(=Nc2cccc(C(F)(F)F)c2)c2ccccc2N1CN1CCc2ccccc2C1`: the IFI was determined as 0%. For `COC(=O)c1sc(-c2ccccc2)cc1NC(=O)c1ccc(S(=O)(=O)N2CCCCCC2)cc1` the value was 0%; for `Cc1ccc(-c2c3c4n(c(-c5ccc(Cl)cc5)cn4c2C(=O)Nc2ccccc2Cl)CCCC3)cc1`, 6.06%; for `COCCN1C(=O)c2ccccc2C(C(=O)Nc2cccc(C(F)(F)F)c2)C1c1cccs1` (configuration not stated), 9.09%. Take `S=C(NN=Cc1ccccn1)NC1CC2C=CC1C2` (configuration not stated): the IFI was determined as 19.7%.

The compound `COc1ccc(NC(=O)CCCCCn2c(SCc3cc(=O)oc4cc(O)ccc34)nc3ccsc3c2=O)cc1` displayed an IFI of 0%.

`CCN1/C(=C/c2sc3ccc(Br)cc3[n+]2CC)C=Cc2ccccc21` had an IFI of 15.4%. In turn, `CN(C)CCNc1ncc(C(=O)NCc2ccccc2)c(NCCc2ccccc2)n1` registered an IFI of 1.92%. `Cc1ccc(S(=O)(=O)N=C2C=C(Sc3nnc[nH]3)C(=O)c3ccccc32)cc1` came in with an IFI of 25%. For `CCN1C(=Cc2sc3ccc(Cl)cc3[n+]2CC)C=Cc2cc(OC)ccc21` the value was 15.4%. Next, `Cc1ccn2c(NC(C)(C)CC(C)(C)C)c(-c3ccccc3OC(=O)CCc3ccccc3)nc2c1`: 3.74%; `Cc1ccn2c(NC(C)(C)CC(C)(C)C)c(-c3ccccc3OC(=O)c3ccc(C)c([N+](=O)[O-])c3)nc2c1`: 3.74%; `CCOc1ccc(NC(=O)C2c3ccccc3C(=O)N(CC(C)C)C2c2cccs2)cc1` (configuration not stated): 6.25%.
